Compounds with a hit are over-represented: about 12% of the library has one in this group of screens.
CHX counter – Cycloheximide Counterscreen for Small Molecule Inhibitors of Shiga Toxin | cell reporter, cycloheximide protein synthesis inhibition counterscreen | max response, % | 300,000 compounds, 12% hits | AID 2314, 2010; in the data active means max response mostly above about 13%, no sharp cut-off; inactive means mostly below about 14%; further: read at 38.3 µM for the half of the compounds with a filed dose
Marburg entry inh – qHTS for inhibitors of binding or entry into cells for Marburg Virus; Marburg virus pseudotyped entry inhibition, cell reporter; Potency, µM (highest dose often 37.8 µM), most hits filed as inhibitors; 300,000 compounds, 1.8% hits; AID 540276, 2011; calls by dose curve; tested in HEK293 cells
Lassa entry inh – qHTS for Inhibitors of binding or entry into cells for Lassa Virus | Potency, µM (highest dose often 37.9 µM), usual class: inhibitors | Lassa virus pseudotype entry inhibition, cell reporter | 300,000 compounds, 1.2% hits | AID 540256, 2011; calls by dose curve; tested in HEK293 cells; further: nearly all actives have a fitted effect of over 50% in size
Shiga inhibitor – A qHTS for Small Molecule Inhibitors of Shiga Toxin; Vero cells, Shiga toxin protein synthesis inhibition reporter; inhibition, % at 38.7 µM; 290,000 compounds, 9.2% hits; in the data active means inhibition mostly above about 28%, no sharp cut-off; inactive means mostly below about 43%
Of the large screens only hits and unclear results are named; the others gave an inactive call.

Cn1ncc2c(Nc3cc(Cl)cc(Cl)c3)ncnc21	none (no result: Marburg entry inh, Lassa entry inh)
CCOC(=O)c1sc(NC(=O)c2ccc(Br)o2)cc1C	CHX counter 46.6, Marburg entry inh inconclusive, Lassa entry inh inconclusive, Shiga inhibitor 124.5
CN1CCN(C(=O)CCN2C(=O)S/C(=C/c3ccc(Cl)cc3)C2=O)CC1	none
CSC(=S)N/N=C/c1ccc(N(C)C)cc1	CHX counter 43, Marburg entry inh inconclusive, Shiga inhibitor 68
CCOC(=O)CSc1ccc(-c2nc3cc(C)c(C)cc3[nH]2)cn1	CHX counter 55, Marburg entry inh inconclusive, Lassa entry inh inconclusive, Shiga inhibitor 61
Cc1nc2ccccn2c1C(=O)N/N=C/c1ccc(F)cc1	Marburg entry inh inconclusive, Lassa entry inh inconclusive
O=[N+]([O-])c1ccc(-c2nc(-c3ccc(F)cc3)c(-c3ccncc3)[nH]2)cc1	Marburg entry inh 8.2µM, Lassa entry inh inconclusive
O=C(O)c1ccc(NC(=S)Nc2ccc(S(=O)(=O)Nc3ccccn3)cc2)cc1	Lassa entry inh inconclusive (no result: CHX counter, Shiga inhibitor)
COc1cc(/C=C/C(=O)O)cc(S(=O)(=O)N2CCc3ccccc32)c1OC	none
CCN(Cc1ccncc1)C(=O)c1ccccc1NS(=O)(=O)c1ccc(F)cc1	none
O=C(CN1CCN(c2cccc(C(F)(F)F)c2)CC1)NCc1ccccc1	Lassa entry inh 8.9µM
COCC(C)n1c(C)cc(C(=O)COC(=O)c2c(NC(C)=O)sc(C)c2C)c1C (stereo not drawn)	Marburg entry inh 2.6µM, Lassa entry inh inconclusive
O=C(Nc1nccs1)c1cccc(NC(=O)c2ccco2)c1	none
O=[N+]([O-])c1cccc(-c2ccc(/C=N/n3c(-c4ccccc4)n[nH]c3=S)o2)c1	none
CC1=Nc2ccccc2N=C(NC(=O)CSC(=S)N2CCCCC2)C1c1ccccc1 (stereo not drawn)	Marburg entry inh 10µM
Cc1ccc(C)c(NCC(=O)c2ccc(Cl)cc2)c1	none
Cn1c(=O)c2c(ncn2CC(=O)OCCCC(=O)c2ccc(Br)cc2)n(C)c1=O	Marburg entry inh inconclusive (no result: CHX counter, Shiga inhibitor)
O=C(N1CCN(Cc2ccc3c(c2)OCO3)CC1)C(Cl)(Cl)Cl	CHX counter 17, Shiga inhibitor 67
Cc1nc2c(c(C)nn2-c2ccccc2)c(C)c1CCC(=O)Nc1ccc(CN2CCCC2)cc1	Marburg entry inh 10µM, Lassa entry inh inconclusive
C/C(NC(=O)c1cccc(F)c1)=C1/C(=O)C[C@@H]2[C@H]1C2(C)C	none
COc1ccc2oc(-c3cccc(NC(=O)c4sc5c([N+](=O)[O-])cccc5c4Cl)c3)nc2c1	none (no result: CHX counter, Shiga inhibitor)
Cc1ccc(NC(=O)C(=O)NCc2ccc(/C=N/NC(=O)c3c(C)nc4ccccn34)o2)cc1	CHX counter 28
O=c1[nH]c(=O)c2ccccc2o1	none (no result: CHX counter, Shiga inhibitor)
N[C@@H](Cc1ccc(N(CCCl)CCCl)cc1)C(=O)O	Marburg entry inh 5.8µM (no result: CHX counter, Lassa entry inh, Shiga inhibitor)
CC(C)C(OC(=O)C1=Cc2ccccc2OC1)C(=O)NCC1CCCO1 (stereo not drawn)	none (no result: CHX counter, Shiga inhibitor)
COc1cccc(NC(=O)Nc2ccccc2SC)c1	CHX counter 37, Shiga inhibitor 84
CC(C)(C)c1ccc(C(=O)N2CCN(CCNC(=O)C(=O)NCc3ccccc3)CC2)cc1	none
CCN(CC)/C(Sc1ccccc1)=C(\C(Cl)=C(Cl)Cl)[N+](=O)[O-]	none
Fc1cc(F)c2nc(N3CCCCC3)sc2c1	CHX counter 78, Shiga inhibitor 115
Cc1cc(/C=N/n2cnnc2)c(C)n1-c1ccc(OCc2ccc(Cl)cc2)cc1	CHX counter 52, Marburg entry inh inconclusive, Lassa entry inh inconclusive, Shiga inhibitor 92
COc1cccc(CN2CCN(Cc3cccc(Oc4ccccc4)c3)CC2)c1OC	none
O=C(NCCc1ccccc1)C(=O)NCC(c1ccc2c(c1)OCO2)N1CCOCC1 (stereo not drawn)	none (no result: CHX counter, Marburg entry inh, Shiga inhibitor)
Nc1nc(CCl)nc(Nc2ccccc2)n1	CHX counter 36.0, Shiga inhibitor 71.1 (no result: Marburg entry inh, Lassa entry inh)
CC1(c2ccccc2)O[C@@H]2C[C@H]3[C@@H]4CCC5=CC(=O)C=C[C@]5(C)[C@@]4(F)[C@@H](O)C[C@]3(C)[C@]2(C(=O)CO)O1 (stereo partly drawn)	Marburg entry inh 10µM, Lassa entry inh inconclusive
COc1cc(NC(=O)CC(C)S(=O)(=O)c2ccc3c(c2)NC(=O)CO3)cc(OC)c1OC (stereo not drawn)	none
CCc1ccc(N(CC)C(=O)c2ccc3c(Cl)c4c(nc3c2)CCC4)cc1	Marburg entry inh inconclusive, Lassa entry inh inconclusive
O=C(CSc1nnc2sc3ccccc3n12)c1ccco1	CHX counter 40, Shiga inhibitor 100
O=C(Cn1c(=O)oc2cc(S(=O)(=O)N3CCCCC3)ccc21)N1CCCCC1	none (no result: Marburg entry inh, Lassa entry inh)
CC(C)(C)c1ccc(OCCCNC2CCCC2)cc1	Marburg entry inh 6.3µM, Lassa entry inh inconclusive
COc1ccc(S(=O)(=O)N/N=C(/C)c2ccc(C)o2)cc1	none (no result: CHX counter, Shiga inhibitor)
O=S(=O)(c1cccs1)N1CN(Cc2ccco2)c2nc3ccccc3nc21	CHX counter 31, Shiga inhibitor 40
CSc1ncccc1C(=O)NC(C)C1CC2CCC1C2 (stereo not drawn)	none
CCOc1ccc(C(=O)/C=C/Nc2ccc(S(=O)(=O)N=C(N)N)cc2)cc1	CHX counter 22.9, Shiga inhibitor 62.1
CCn1c(C)cc(C(=O)CN2C(=O)c3ccccc3S2(=O)=O)c1C	Marburg entry inh inconclusive, Lassa entry inh 1.4µM (no result: CHX counter, Shiga inhibitor)
O=C(Nc1ccc(F)cc1F)N1CCN(c2ccc(Cl)c(Cl)c2)CC1	none (no result: CHX counter, Shiga inhibitor)
Cc1ccsc1C(=O)OCc1nc2ccccc2c(=O)[nH]1	CHX counter 58.3, Shiga inhibitor 61.1
Cc1cccc(-c2nsc(SCC(=O)NCC3CCCO3)n2)c1 (stereo not drawn)	CHX counter 44.4, Shiga inhibitor 91.1
Cc1c(NC(=O)c2ccc3nsnc3c2)cccc1[N+](=O)[O-]	none (no result: Marburg entry inh, Lassa entry inh)
O=C(N/N=C/c1ccoc1)c1ccccc1F	CHX counter 75, Shiga inhibitor 90 (no result: Marburg entry inh, Lassa entry inh)
